Activity calls are given as the source filed them. Rule for the calls: active = hit-call score of the fitted dose curve at least 0.9, where 1 is the maximum; inactive = score below 0.9.
Key:
Conditions in all cases: mRNA level, 48 h; actives raise or lower the signal
[1] = read-out: Bcl-2 (BAX) gene, BAX (gene 581); test: LTEA_HepaRG_BAX: Life Technologies and Expression Analysis (LTEA) Assay for Bcl-2 (BAX) gene using HepaRG (AID 2283470)
In short: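 Human HepaRG cells treated in duplicate for 48 h across eight concentrations (max 100 uM, 0.5% DMSO); BAX expression measured by qRT-PCR.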

[2] = read-out: adenosine kinase (ADK) gene, ADK (gene 132); test: LTEA_HepaRG_ADK: Life Technologies and Expression Analysis (LTEA) Assay for adenosine kinase (ADK) gene using HepaRG (AID 2283471)
In short: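 ADK expression quantified by qRT-PCR, normalised to three housekeeping genes, after 48 h exposure of HepaRG cells to eight concentrations (top 100 uM, half-log steps, duplicate, 0.5% DMSO). Up- or down-regulation fitted relative to vehicle.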

[3] = read-out: Alpha-fetoprotein (AFP) gene, AFP (gene 174); test: LTEA_HepaRG_AFP: Life Technologies and Expression Analysis (LTEA) Assay for Alpha-fetoprotein (AFP) gene using HepaRG (AID 2283472)
In short: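 Measures AFP mRNA change in HepaRG after 48 h chemical exposure (8 half-log concentrations, highest 100 uM, 0.5% DMSO). Fold change relative to DMSO, fitted in both directions.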

[4] = read-out: BCL2L11 (gene 10018); test: LTEA_HepaRG_BCL2L11: Life Technologies and Expression Analysis (LTEA) Assay for Bcl-2 (BCL2L11) gene using HepaRG (AID 2283473)
In short: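 Differentiated human HepaRG cells in serum-free induction medium were exposed in duplicate for 48 h to eight concentrations (top 100 uM, half-log steps, 0.5% DMSO). BCL2L11 mRNA was quantified by TaqMan qRT-PCR, normalized to ACTB/GAPDH/POLR2A, bidirectional fit versus DMSO.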

[5] = read-out: Apolipoprotein A-V (APOA5) gene, APOA5 (gene 116519); test: LTEA_HepaRG_APOA5: Life Technologies and Expression Analysis (LTEA) Assay for Apolipoprotein A-V (APOA5) gene using HepaRG (AID 2283474)
In short: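 Differentiated human HepaRG cells were exposed in duplicate for 48 h to eight half-log concentrations from 100 uM in 0.5% DMSO. APOA5 mRNA was quantified by TaqMan qRT-PCR, normalized to ACTB, GAPDH and POLR2A, and fitted bidirectionally against DMSO.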

[6] = read-out: Bcl-2 (BID) gene, BID (gene 637); test: LTEA_HepaRG_BID: Life Technologies and Expression Analysis (LTEA) Assay for Bcl-2 (BID) gene using HepaRG (AID 2283476)
In short: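 Assay used HepaRG hepatic cells treated 48 h in serum-free medium with half-log dilutions from 100 uM. Endpoint: BID mRNA, qRT-PCR, normalized to ACTB/GAPDH/POLR2A.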

[7] = read-out: Caspase-3 (Homo sapiens) (UniProt P42574); test: LTEA_HepaRG_CASP3: Life Technologies and Expression Analysis (LTEA) Assay for cysteine-aspartic acid protease (CASP3) using HepaRG (AID 2283477)
In short: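 Differentiated human HepaRG cells in serum-free induction medium were exposed 48 h to 8-point half-log concentrations from 100 uM (0.5% DMSO vehicle). CASP3 mRNA was measured by qRT-PCR, normalised to ACTB, GAPDH and POLR2A, with bidirectional fitting against DMSO.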

[8] = read-out: Cytochrome P450 (CYP24A1), CYP24A1 (gene 1591); test: LTEA_HepaRG_CYP24A1: Life Technologies and Expression Analysis (LTEA) Assay for Cytochrome P450 (CYP24A1) using HepaRG (AID 2283478)
In short: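 Differentiated HepaRG cells, pre-cultured 48 h, were exposed in duplicate for 48 h in serum-free induction medium to 8 half-log concentrations (top 100 uM, 0.5% DMSO). CYP24A1 mRNA was quantified by TaqMan qRT-PCR, normalized to ACTB/GAPDH/POLR2A, fitted bidirectionally versus DMSO.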

[9] = read-out: cysteine-aspartic acid protease (CASP8), CASP8 (gene 841); test: LTEA_HepaRG_CASP8: Life Technologies and Expression Analysis (LTEA) Assay for cysteine-aspartic acid protease (CASP8) using HepaRG (AID 2283480)
In short: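 qRT-PCR readout of CASP8 mRNA, normalized to three housekeeping genes, after 48 h chemical exposure of HepaRG cells; 8-point half-log series, top 100 uM, 0.5% DMSO vehicle. Bidirectional curve fitting against DMSO baseline.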

[10] = read-out: Cytochrome P450 (CYP2B6), CYP2B6 (gene 1555); test: LTEA_HepaRG_CYP2B6: Life Technologies and Expression Analysis (LTEA) Assay for Cytochrome P450 (CYP2B6) using HepaRG (AID 2283481)
In short: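 Differentiated HepaRG cells, serum-free induction medium, exposed 48 h in duplicate to 8-point half-log concentrations from 100 uM in 0.5% DMSO. CYP2B6 mRNA by qRT-PCR, normalized to ACTB, GAPDH, POLR2A; bidirectional fit versus DMSO.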

[11] = read-out: Cytochrome P450 2C19 (Homo sapiens) (UniProt P33261); test: LTEA_HepaRG_CYP2C19: Life Technologies and Expression Analysis (LTEA) Assay for CYP2C19 using HepaRG (AID 2283482)
In short: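 Differentiated human HepaRG cells were exposed for 48 h in serum-free induction medium to 8 concentrations (top 100 uM, half-log steps, 0.5% DMSO). CYP2C19 mRNA was measured by qRT-PCR, normalized to ACTB/GAPDH/POLR2A, and fitted bidirectionally against DMSO.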

[12] = read-out: CYP2C9 (gene 1559); test: LTEA_HepaRG_CYP2C9: Life Technologies and Expression Analysis (LTEA) Assay for CYP2C9 using HepaRG (AID 2283484)
In short: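 HepaRG, 48 h dosing, 8-pt half-log series, top 100 uM, 0.5% DMSO vehicle. Read-out: CYP2C9 transcript by TaqMan qRT-PCR, housekeeping-normalized (ACTB/GAPDH/POLR2A). Gain or loss fitted vs DMSO baseline.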

[13] = read-out: CYP2E1 (gene 1571); test: LTEA_HepaRG_CYP2E1: Life Technologies and Expression Analysis (LTEA) Assay for CYP2E1 using HepaRG (AID 2283485)
In short: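 Assay uses 48 h exposure of HepaRG hepatic cells, eight concentrations to 100 uM. Expression of CYP2E1 is quantified by TaqMan qRT-PCR with ACTB, GAPDH and POLR2A normalization; curves fitted in both directions relative to vehicle.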

[14] = read-out: CYP4A11 (gene 1579); test: LTEA_HepaRG_CYP4A11: Life Technologies and Expression Analysis (LTEA) Assay for CYP4A11 using HepaRG (AID 2283486)
In short: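 Differentiated HepaRG cells, serum-free induction medium, exposed 48 h in duplicate to 8-point half-log series from 100 uM in 0.5% DMSO. CYP4A11 mRNA measured by qRT-PCR, normalized to ACTB, GAPDH, POLR2A; bidirectional fit versus DMSO.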

[15] = read-out: Cytochrome P450 3A4 (Homo sapiens) (UniProt P08684); test: LTEA_HepaRG_CYP3A4: Life Technologies and Expression Analysis (LTEA) Assay for CYP3A4 using HepaRG (AID 2283487)
In short: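 Differentiated HepaRG cells, plated 48 h, then dosed 48 h in serum-free induction medium with 0.5% DMSO, 8 half-log concentrations up to 100 uM, duplicate. CYP3A4 mRNA by qRT-PCR, normalized to ACTB/GAPDH/POLR2A; bidirectional fit versus DMSO.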

[16] = read-out: Pro-epidermal growth factor (Homo sapiens) (UniProt P01133); test: LTEA_HepaRG_EGF: Life Technologies and Expression Analysis (LTEA) Assay for Epidermal growth factor (EGF) using HepaRG (AID 2283489)
In short: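 Differentiated human HepaRG cells, plated 48 h then switched to serum-free induction medium, were exposed for 48 h to test chemicals (8-point half-log series, top 100 uM, 0.5% DMSO). EGF mRNA was quantified by qRT-PCR, normalized to ACTB, GAPDH, POLR2A.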

[17] = read-out: Early growth response protein 1 (EGR1) transcription factor, EGR1 (gene 1958); test: LTEA_HepaRG_EGR1: Life Technologies and Expression Analysis (LTEA) Assay for Early growth response protein 1 (EGR1) transcription factor using HepaRG (AID 2283490)
In short: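 HepaRG, 48 h exposure, 8-pt half-log series from 100 uM, 0.5% DMSO vehicle; EGR1 transcript by TaqMan qRT-PCR (Fluidigm array), housekeeping-normalized; bidirectional fit relative to DMSO baseline.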

[18] = read-out: Ezrin (EZR), EZR (gene 7430); test: LTEA_HepaRG_EZR: Life Technologies and Expression Analysis (LTEA) Assay for Ezrin (EZR) using HepaRG (AID 2283491)
In short: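 EZR transcript levels came from Fluidigm qRT-PCR and were normalized to three housekeeping genes after 48 h chemical exposure of HepaRG cells. Dosing used an 8-point half-log series with a 100 uM top concentration in 0.5% DMSO, tested in duplicate; both directions were fitted versus vehicle.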

[19] = read-out: CYP3A5 (gene 1577); test: LTEA_HepaRG_CYP3A5: Life Technologies and Expression Analysis (LTEA) Assay for CYP3A5 using HepaRG (AID 2283493)
In short: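 Readout was CYP3A5 mRNA by qRT-PCR. HepaRG cultures were exposed for 48 h in serum-free induction medium to chemicals at up to 100 uM, and responses were fitted in both directions relative to DMSO vehicle.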

[20] = read-out: Fatty Acid-Binding Protein 1 (FABP1), FABP1 (gene 2168); test: LTEA_HepaRG_FABP1: Life Technologies and Expression Analysis (LTEA) Assay for Fatty Acid-Binding Protein 1 (FABP1) using HepaRG (AID 2283494)
In short: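 qRT-PCR readout of FABP1 transcript (normalized to three housekeeping genes) after 48 h chemical exposure of HepaRG cells; eight concentrations, half-log steps, max 100 uM, 0.5% DMSO vehicle; gain or loss fitted relative to DMSO baseline.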

Measured: AC50

Cytochrome P450 2C19 (Homo sapiens), sequence (P33261 whole entry, looked up): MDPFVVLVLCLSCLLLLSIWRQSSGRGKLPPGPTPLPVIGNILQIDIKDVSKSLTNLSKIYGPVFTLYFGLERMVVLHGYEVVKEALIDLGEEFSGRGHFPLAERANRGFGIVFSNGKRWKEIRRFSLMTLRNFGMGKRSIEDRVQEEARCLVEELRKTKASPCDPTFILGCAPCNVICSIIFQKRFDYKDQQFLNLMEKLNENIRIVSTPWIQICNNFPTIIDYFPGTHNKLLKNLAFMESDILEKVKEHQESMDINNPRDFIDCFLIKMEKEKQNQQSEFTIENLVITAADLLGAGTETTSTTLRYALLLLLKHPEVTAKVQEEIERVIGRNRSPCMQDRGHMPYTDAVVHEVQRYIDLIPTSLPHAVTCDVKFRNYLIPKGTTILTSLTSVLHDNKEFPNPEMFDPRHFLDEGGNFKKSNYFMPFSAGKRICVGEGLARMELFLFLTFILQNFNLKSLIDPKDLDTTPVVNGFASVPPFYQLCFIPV
Caspase-3 (Homo sapiens), sequence (P42574 whole entry, looked up): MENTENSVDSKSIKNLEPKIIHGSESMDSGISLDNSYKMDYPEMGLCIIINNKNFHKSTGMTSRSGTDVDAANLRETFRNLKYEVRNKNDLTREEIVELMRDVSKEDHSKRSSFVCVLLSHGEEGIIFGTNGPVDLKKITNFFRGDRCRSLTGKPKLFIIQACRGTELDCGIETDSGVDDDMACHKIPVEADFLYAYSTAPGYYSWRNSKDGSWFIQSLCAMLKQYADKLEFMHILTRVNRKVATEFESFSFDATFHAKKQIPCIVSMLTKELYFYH
Cytochrome P450 3A4 (Homo sapiens), sequence (P08684 whole entry, looked up): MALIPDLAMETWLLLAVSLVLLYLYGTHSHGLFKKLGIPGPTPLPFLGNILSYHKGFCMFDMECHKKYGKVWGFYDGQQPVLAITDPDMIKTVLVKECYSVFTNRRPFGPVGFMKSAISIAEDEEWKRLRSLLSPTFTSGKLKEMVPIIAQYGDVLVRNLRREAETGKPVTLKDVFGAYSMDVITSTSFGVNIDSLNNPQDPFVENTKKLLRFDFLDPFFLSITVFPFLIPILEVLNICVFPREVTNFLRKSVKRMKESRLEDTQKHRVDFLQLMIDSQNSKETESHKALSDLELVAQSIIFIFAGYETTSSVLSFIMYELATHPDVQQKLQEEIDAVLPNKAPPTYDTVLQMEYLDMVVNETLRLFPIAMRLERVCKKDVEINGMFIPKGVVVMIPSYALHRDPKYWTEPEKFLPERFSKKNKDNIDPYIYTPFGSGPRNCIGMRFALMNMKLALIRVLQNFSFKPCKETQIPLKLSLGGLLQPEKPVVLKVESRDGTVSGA

CCCCC(CC)C(=O)O (stereo not given)
inactive: all assays above

CCC(C)c1ccccc1O (stereo not given)
inactive: all assays above

CCCCCCCCCCCCOS(=O)(=O)O
active: [1] 50 µM | [3] 77.7 µM | [10] 94.1 µM | [11] 82.1 µM | [12] 79 µM | [13] 92.9 µM | [20] 87.6 µM
not listed: [9] | [14] | [15]
inactive: all other assays above

O=C(CCCN1CCC(O)(c2ccc(Cl)cc2)CC1)c1ccc(F)cc1
active: [1] 81.1 µM | [3] 67.8 µM | [10] 79.7 µM | [12] 77.8 µM | [13] 66.2 µM | [14] 73.5 µM | [17] 94.4 µM | [20] 93.2 µM
not listed: [11] | [15]
inactive: all other assays above

CCCCC=O
inactive: all assays above

CC(=O)Nc1ccc(O)cc1
inactive: all assays above

O=C1NS(=O)(=O)c2ccccc21
inactive: all assays above

Reference: PubChem BioAssay (EPA / NIEHS)
